According to PubChem BioAssay AID540299 (ICCB-Longwood Screening Facility, Harvard Medical School, 2011):
The campaign covered roughly 100,000 compounds. About 440 (0.44%) were called active. Rule as the data show it: active = inhibition above about 21% (passing the limit was not always enough); inactive = the rest. The sample as a whole holds a higher share of actives than the screen did.

biological target: 1,4-dihydroxy-2-naphthoyl-CoA synthase (Mycobacterium tuberculosis (strain ATCC 25618 / H37Rv)) (UniProt P9WNP5); assay: M. tuberculosis MenB inhibitors, primary screen, biochemical, absorbance (AID 540299); conditions: MenB enzyme assay, absorbance read-out; stronger effect = higher value; concentration not given here
Sequence (P9WNP5 whole entry, looked up): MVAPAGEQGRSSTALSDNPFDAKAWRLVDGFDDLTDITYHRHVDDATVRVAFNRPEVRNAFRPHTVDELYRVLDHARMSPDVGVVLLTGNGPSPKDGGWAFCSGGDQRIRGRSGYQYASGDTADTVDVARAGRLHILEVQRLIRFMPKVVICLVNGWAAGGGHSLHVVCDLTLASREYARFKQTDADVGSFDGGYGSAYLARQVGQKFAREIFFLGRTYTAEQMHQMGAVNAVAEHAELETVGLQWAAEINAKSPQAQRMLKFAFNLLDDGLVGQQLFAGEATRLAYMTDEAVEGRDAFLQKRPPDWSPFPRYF

Question: With C/[N+]([O-])=C\c1ccc(-c2ccccc2)cc1 as the compound, how does the inhibition read?
Answer: The inhibition was -18.5% (inactive).

Question: O=C(O)C1CCCN(C(=O)c2cnn(-c3ccccc3)c2-n2cccc2)C1 (stereo unspecified) was tested. Which inhibition did it give?
Answer: Its inhibition is 1.1% (inactive).

Question: For COCC(=O)N(CCc1ccccc1)Cc1cc2cccc(C)c2n2nnnc12, which inhibition is on record?
Answer: The inhibition was 5.43% (inactive).

Question: For CC(Sc1nnnn1C)C(=O)C12CC3CC(CC(C3)C1)C2 (stereo unspecified), which inhibition is on record?
Answer: The inhibition was -36% (inactive).

Question: With Cc1cc(N2CCN(C3CCCCC3)CC2)c2nncn2n1 as the compound, how does the inhibition read?
Answer: The inhibition was 0.645% (inactive).

Question: How did the inhibition turn out when Cc1ccc(NC(=O)CC(C)S(=O)(=O)c2ccc3c(c2)SCC(=O)N3)cc1 (stereo unspecified) was run?
Answer: The inhibition was -27.7% (inactive).

Question: Which inhibition does the source give for COC(=O)c1ccccc1S(=O)(=O)N1CCC(C(=O)OCC(=O)Nc2ccccc2F)CC1 here?
Answer: Its inhibition is -9.07% (inactive).

Question: N#Cc1cc(Cl)c2c(c1)OCCO2 was tested. Which inhibition did it give?
Answer: The inhibition was -39.8% (inactive).

Question: How did the inhibition turn out when CCC(/C=N/N1C(=O)c2ccccc2C1=O)CC was run?
Answer: The inhibition was 4.86% (inactive).

Question: With CCCC(=O)N1CCN(c2ccc(NC(=O)c3ccco3)cc2Cl)CC1 as the compound, how does the inhibition read?
Answer: The inhibition was 36.3% (active).

Question: With CNCC(O)CN1CCN(c2ccccc2OC)CC1 (stereo unspecified) as the compound, how does the inhibition read?
Answer: Its inhibition is -10.5% (inactive).

Question: With COc1cccc(-c2noc(NCCN3CCOCC3)n2)c1 as the compound, how does the inhibition read?
Answer: The inhibition was -12.4% (inactive).

Question: Which inhibition does the source give for Cc1cccc(/N=c2\scc(-c3ccco3)n2-c2ccccc2)n1 here?
Answer: The inhibition was -26.2% (inactive).

Question: CCN(CC)Cc1cc(C(=O)O)co1 was tested. Which inhibition did it give?
Answer: Its inhibition is 31.6% (active).

Question: How did the inhibition turn out when N#CCSc1ccccc1NC(=O)CN1CCc2sccc2C1c1cccs1 (stereo unspecified) was run?
Answer: Its inhibition is -20.8% (inactive).

Question: For COc1ccc(-c2noc(N3CCN(c4ccc(OC)cc4)CC3)n2)cc1, which inhibition is on record?
Answer: The inhibition was 1.43% (inactive).

Question: How did the inhibition turn out when O=C(NCCc1ccccc1)Nc1ccccc1 was run?
Answer: Its inhibition is 8.56% (inactive).

Question: COc1ccc(N2CCN(C(=S)C3CCCCC3)CC2)cc1 was tested. Which inhibition did it give?
Answer: The inhibition was 1.7% (inactive).

Question: Which inhibition does the source give for COc1ccc2nc(SC)[nH]c2c1 here?
Answer: Its inhibition is 0.13% (inactive).

Question: With CCC(=O)Nc1cc(NC(=O)c2ccco2)ccc1C as the compound, how does the inhibition read?
Answer: Its inhibition is 3.59% (inactive).

Question: Which inhibition does the source give for COc1ccc(N(CCC#N)S(=O)(=O)c2ccc(Cl)cc2)cc1 here?
Answer: Its inhibition is 34.8% (active).

Question: CCOC(=O)c1c(NC(=O)c2cc(-n3cnnc3)ccc2Cl)sc2c1CCCC2 was tested. Which inhibition did it give?
Answer: Its inhibition is -11.9% (inactive).

Question: With CCOC(CSc1nnc2c3ccccc3n(CC)c2n1)OCC as the compound, how does the inhibition read?
Answer: Its inhibition is -14% (inactive).

Question: For Cc1ccc(NC(=O)CN2CCc3ccccc32)cc1C, which inhibition is on record?
Answer: Its inhibition is -19.3% (inactive).

Question: CCCC1(C(=O)OC)NC(c2ccco2)C2C(=O)N(C)C(=O)C21 (stereo unspecified) was tested. Which inhibition did it give?
Answer: Its inhibition is 29.6% (active).

Question: How did the inhibition turn out when COC(=O)c1ccccc1NC(=O)C1CCN(S(=O)(=O)c2ccc(OC)c(OC)c2)CC1 was run?
Answer: The inhibition was -4.4% (inactive).

Question: O/N=C(/c1ccccc1)c1ccccn1 was tested. Which inhibition did it give?
Answer: Its inhibition is 17.8% (inactive).

Question: For C=CCN(CC=C)C(=O)CSc1nnnn1-c1ccc(C)cc1C, which inhibition is on record?
Answer: Its inhibition is -1.92% (inactive).

Question: OC(COc1ccc(Cl)cc1)C(O)C(O)c1cnn(-c2ccccc2)n1 (stereo unspecified) was tested. Which inhibition did it give?
Answer: Its inhibition is -25.4% (inactive).

Question: How did the inhibition turn out when Cc1ccc(Cn2c(=O)c3ccccc3n3c(SCC(=O)N(C(C)C)C(C)C)nnc23)cc1 was run?
Answer: Its inhibition is -3.38% (inactive).

Question: Which inhibition does the source give for O=C(Cn1cc(C(F)(F)F)ccc1=O)Nc1ccc(S(=O)(=O)N2CCCC2)cc1 here?
Answer: The inhibition was 17% (inactive).

Question: With CCOC(=O)c1ccc(NC(=O)C(CC)Sc2nnc(C)n3c2cc2occc23)cc1 (stereo unspecified) as the compound, how does the inhibition read?
Answer: Its inhibition is -38.3% (inactive).

Question: CN1C(C(=O)NC2CCCC2)=CC(c2cccs2)=NS1(=O)=O was tested. Which inhibition did it give?
Answer: Its inhibition is -18.8% (inactive).

Question: For O=C1NC(c2cccc(F)c2)=N/C1=C/c1cc2c(cc1Cl)OCO2, which inhibition is on record?
Answer: Its inhibition is -89% (inactive).

Question: COc1ccc(OCCNS(=O)(=O)Cc2ccccc2)cc1 was tested. Which inhibition did it give?
Answer: Its inhibition is -18.2% (inactive).

Question: For COC(=O)c1ccc(NC(=O)C(C(C)C)N2C(=O)c3ccccc3C2=O)cc1 (stereo unspecified), which inhibition is on record?
Answer: The inhibition was 0.235% (inactive).

Question: With CCCC(CCC)C(=O)Nc1ccc(NC(=O)c2ccco2)cc1 as the compound, how does the inhibition read?
Answer: The inhibition was 34.4% (active).

Question: Oc1ccc(-n2cccc2)cc1 was tested. Which inhibition did it give?
Answer: Its inhibition is -10.9% (inactive).

Question: How did the inhibition turn out when COc1cc(S(=O)(=O)N2CCCCC2)ccc1N=Cc1c(C)[nH]n(-c2ccccc2)c1=O was run?
Answer: Its inhibition is -6.35% (inactive).

Question: With CCCNC(=O)c1cc(C(C)C)on1 as the compound, how does the inhibition read?
Answer: Its inhibition is -9.37% (inactive).

Question: How did the inhibition turn out when CCOC(=O)CN1CCC(n2nnc3cc(C(F)(F)F)ccc32)CC1 was run?
Answer: The inhibition was 40.1% (active).

Question: How did the inhibition turn out when CC(c1ccccc1)n1cnc2c(oc3ccccc32)c1=O (stereo unspecified) was run?
Answer: The inhibition was 7.36% (inactive).

Question: With CN(CC(=O)Nc1ccccc1SCC#N)Cc1ccc(-c2ccc(Br)cc2)o1 as the compound, how does the inhibition read?
Answer: Its inhibition is 30.3% (active).

Question: With CN(C)c1ccc(C=Nc2cc(Br)c3c(c2)OCCO3)cc1 as the compound, how does the inhibition read?
Answer: The inhibition was 7.11% (inactive).

Question: CCCCn1c(N)c(N2CCOCC2)c(=O)n(CC(=O)NCCc2ccccc2)c1=O was tested. Which inhibition did it give?
Answer: The inhibition was 2.85% (inactive).

Question: Which inhibition does the source give for Cc1cccc(C(=O)Nc2ccc(NC(=O)c3ccco3)cc2)c1 here?
Answer: Its inhibition is -25.7% (inactive).

Question: O=C(Nc1ccccc1)c1ccco1 was tested. Which inhibition did it give?
Answer: The inhibition was -38.1% (inactive).

Question: Which inhibition does the source give for COc1ccc2c(CC(=O)OCC(=O)Nc3c(C)n(C)n(-c4ccccc4)c3=O)coc2c1 here?
Answer: The inhibition was -0.895% (inactive).

Question: Which inhibition does the source give for C=COc1ccc(N)cc1 here?
Answer: The inhibition was -24.2% (inactive).

Question: Which inhibition does the source give for O=C(Nc1ccccc1C(=O)N1CCCC1)Oc1ccccc1 here?
Answer: Its inhibition is 3.13% (inactive).

Question: O=C(O)CSc1ccc2nnc(-c3ccc(F)cc3)n2n1 was tested. Which inhibition did it give?
Answer: The inhibition was -23.7% (inactive).

Question: Which inhibition does the source give for Cc1nnc(NC(=O)CSc2nnc(CNC(=O)c3ccccc3F)n2C)s1 here?
Answer: Its inhibition is 27.8% (inactive).

Question: Which inhibition does the source give for COc1cccc(NC(=O)CC2CCCCC2)c1 here?
Answer: Its inhibition is -13.2% (inactive).

Question: With O=c1c(O)coc(CO)c1C(Nc1ccccn1)c1ccccc1O (stereo unspecified) as the compound, how does the inhibition read?
Answer: Its inhibition is -8.94% (inactive).

Question: O=C1Nc2ccccc2S/C1=C\C(=O)N1CCc2ccccc2C1 was tested. Which inhibition did it give?
Answer: The inhibition was -6.55% (inactive).

Question: With O=S1(=O)CCC(S(=O)(=O)NC2CCCC2)C1 (stereo unspecified) as the compound, how does the inhibition read?
Answer: The inhibition was -11% (inactive).

Question: CN(Cc1cccc(Cl)c1Cl)CC(O)COCc1ccccc1 (stereo unspecified) was tested. Which inhibition did it give?
Answer: The inhibition was -5.12% (inactive).

Question: How did the inhibition turn out when COc1ccc(OCCOc2cccc(N)c2)cc1 was run?
Answer: Its inhibition is -98.6% (inactive).

Question: How did the inhibition turn out when O=C(Cn1cnc2ccccc2c1=O)NCCSCc1ccco1 was run?
Answer: Its inhibition is -21.3% (inactive).

Question: Which inhibition does the source give for O=C(COc1ncnc2c1cnn2-c1ccccc1)N1CCc2ccccc21 here?
Answer: Its inhibition is -28.4% (inactive).

Question: How did the inhibition turn out when CC(C)c1ccc(S(=O)(=O)N2CCN(S(=O)(=O)c3ccc(C(C)C)cc3)C(C)C2)cc1 (stereo unspecified) was run?
Answer: Its inhibition is -17.6% (inactive).

Question: Which inhibition does the source give for O=C(O)/C(=C/C(=O)c1ccccc1)Nc1ccc(OC(F)(F)F)cc1 here?
Answer: The inhibition was 32.1% (active).

Question: With Cc1c(/C=C(\C#N)C(=O)Nc2nccs2)cc(C#N)n1C as the compound, how does the inhibition read?
Answer: Its inhibition is 0.38% (inactive).

Question: For CCN(CC)CCn1c2ccccc2c2nc3cc(C(=O)O)ccc3nc21, which inhibition is on record?
Answer: The inhibition was -8.07% (inactive).

Question: For COc1cc(C(=O)N2CCC(n3nnc4cc(F)ccc43)CC2)cc(OC)c1OC, which inhibition is on record?
Answer: The inhibition was -27.8% (inactive).

Question: Which inhibition does the source give for O=C(O)C1C2C=CC(O2)C1C(=O)NCCc1cccc(Cl)c1 (stereo unspecified) here?
Answer: Its inhibition is -14.4% (inactive).
